PubChem BioAssay (NCI)
The panel holds about 83,000 compounds, 20% with a hit somewhere; the sample as a whole holds those more often.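 The endpoint reported here, percent growth, reads 100 for growth as untreated, 0 for no net growth and -100 for all cells dead.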 Values without a mark were called inactive. The source made the active and inactive calls. Rule for the calls: active = growth percent below 10; inactive = the rest.

Legend:
Assay in all cases: NCI-60 one-dose screen, 48 h (100 = growth as untreated, 0 = no growth, -100 = all killed)
Conditions in all cases: 10 µM
SK-MEL-2 melanoma = test system: SK-MEL-2 melanoma
EKVX NSCLC = test system: EKVX NSCLC
SN12C renal = test system: SN12C renal
UO-31 renal = test system: UO-31 renal
TK-10 renal = test system: TK-10 renal
ACHN renal = test system: ACHN renal
CAKI-1 renal = test system: CAKI-1 renal
A498 renal = test system: A498 renal
CCRF-CEM leukemia = test system: CCRF-CEM leukemia
MOLT-4 leukemia = test system: MOLT-4 leukemia

Compound	growth (SK-MEL-2 melanoma)	growth (EKVX NSCLC)	growth (SN12C renal)	growth (UO-31 renal)	growth (TK-10 renal)	growth (ACHN renal)	growth (CAKI-1 renal)	growth (A498 renal)	growth (CCRF-CEM leukemia)	growth (MOLT-4 leukemia)
CN(C(=O)c1ccc(C(C)(C)C)cc1)c1sc2c(c1C#N)CCC(=O)C2	97.7%	68.9%	17.1%	-98.5% (active)	23%	-45.8% (active)	36.9%	97.6%	8.93% (active)	29.8%
COc1ccc2cc([C@H](C)C(=O)NCc3ccccc3)ccc2c1	31%	42.5%	33.5%	46.3%	65.7%	54.9%	34.7%	63.1%	31%	47%
Cc1cc(=O)oc2cc(OCCCCOc3ccc(/C=C/C(=O)Nc4ccccc4[N+](=O)[O-])cc3)ccc12	117%	105%	100%	90.6%	104%	108%	100%	127%	99.8%	108%
Cc1ccc(-c2cc(C(=O)N=Nc3c(O)[nH]c4ccccc34)c3ccccc3n2)cc1	101%	38.4%	-9.28% (active)	51.6%	63.4%	25.8%	24.3%	88.2%	22.9%	31.7%
O=C1NC(=NC23CC4CC(CC(C4)C2)C3)N/C1=C\c1ccc2ncoc2c1	-92.4% (active)	-14% (active)	2.78% (active)	1.68% (active)	24.2%	-10.4% (active)	7.48% (active)	-5.36% (active)	-6.48% (active)	10.6%
O=C(Cc1ccc2c(c1)CN(C1CCC(=O)NC1=O)C2=O)NCc1cccc2ccccc12 (stereo not given)	-45.7% (active)	1.9% (active)	-7.92% (active)	-33.8% (active)	18%	-19% (active)	7.68% (active)	-13.2% (active)	9.65% (active)	-15.2% (active)
Clc1ccc(/C=N/Nc2ncnc3sc4c(c23)CCN(Cc2ccccc2)C4)cc1	93.5%	56.7%	-62.4% (active)	22.1%	-76.1% (active)	27.4%	34.5%	-32.2% (active)	-24.2% (active)	4.13% (active)
Cc1ccn2c(C(=O)c3ccccc3)cc(-c3cc(-c4ccc(N(C)C)cc4)c(C#N)c(N)n3)c2c1	80.9%	88.6%	61.9%	65.4%	85.7%	31.2%	52.7%	111%	96.5%	82.9%
CN1C/C(=C\c2ccc(O)cc2O)c2[o+]c3cc(O)ccc3cc2C1	46.5%	78%	39.9%	63.6%	82.4%	71.9%	70.1%	117%	41.1%	37.8%
CN1CCO/C1=C(/NC(=O)c1ccc(Cl)cc1)[P+](c1ccccc1)(c1ccccc1)c1ccccc1	90.9%	81.2%	92.4%	86.7%	99.6%	110%	103%	125%	77.9%	87.9%
Cc1cc(C)nc(NS(=O)(=O)c2ccc(N/C(N)=N/c3nccc(-c4cccs4)n3)cc2)n1	108%	83.5%	96.9%	59.1%	117%	94.8%	74.2%	117%	95%	96.8%
COc1cc2c3c(n(CCCn4ccnc4)c(=O)c2cc1OC)-c1nc2c(cc1C3=O)OCO2	123%	91.6%	19.7%	26.5%	110%	3.67% (active)	10.2%	118%	18.5%	20.9%
CN1CCN(Cc2ccc(C(=O)Nc3cccc(Nc4ccc5cc(O)ccc5n4)c3)cc2C(F)(F)F)CC1	-95% (active)	-40.7% (active)	-64% (active)	-36.8% (active)	24%	-56.8% (active)	-28% (active)	148%	-37.1% (active)	-41.1% (active)
COc1ccc(/C(CSc2nnc(-c3c[nH]c4ccccc34)n2-c2ccccc2)=N/O)cc1	5.87% (active)	15.1%	45.8%	18.2%	42.7%	22.3%	20.1%	69.8%	16.5%	16.7%
CO[C@@H]1CSS[C@H]1Cn1nc(-c2ccc(Oc3ccccc3)cc2)c2c(N)ncnc21	64.7%	42.8%	73.9%	27.2%	45.5%	68.2%	47.6%	67%	10.7%	14%
O=C(c1ccc(O)cc1)C1[C@H](c2ccc(Br)cc2)[C@@H](c2ccccc2)NC12C(=O)Nc1ccccc12 (stereo not given in full)	55.7%	28%	23.5%	18.9%	35.9%	6.89% (active)	22.6%	37%	36.3%	16.3%
Cc1ccc(-c2nc(Nc3ccc(S(N)(=O)=O)cc3)c3ccccc3n2)cc1	99.9%	65.9%	68.7%	54.5%	104%	42.8%	36.5%	61.3%	25.7%	11.2%
Cc1noc2c(Cc3ccccc3)nn(CC(=O)N/N=C/c3ccc(Br)cc3)c(=O)c12	106%	65.8%	8.51% (active)	-32.3% (active)	17.8%	6.21% (active)	58.4%	-62.4% (active)	96.8%	93.9%
Nc1nc(Nc2ccc(Cl)cc2)nn1Cc1cccc(Br)c1	27.2%	22.3%	41.1%	18.2%	61.1%	22.8%	26.9%	-1.15% (active)	34.3%	20.1%
CC1(C)[C@@H](NCO)CC[C@]2(C)[C@H]3C(=O)C=C4[C@@H]5C[C@](C)(CO)CC[C@]5(C)CC[C@@]4(C)[C@]3(C)CC[C@@H]12	94.6%	75.5%	72%	54.9%	107%	63.1%	59.1%	140%	70.3%	16.5%
C=C[C@@]12CN3CC[C@]1(O)[C@@](C(=O)OC)(CO2)c1[nH]c2ccccc2c1C3	86.1%	53.5%	67.5%	69.5%	97%	73.6%	70.1%	81.8%	55.3%	76.7%
Brc1ccc(/C=N/Nc2ncnc3sc4c(c23)CCN(Cc2ccccc2)C4)cc1	112%	94.2%	64.4%	73.9%	125%	56.5%	70%	117%	22.5%	46.2%
COc1ccc2nc(Nc3cccc(NC(=O)c4ccc(CN5CCN(C)CC5)c(C(F)(F)F)c4)c3)ccc2c1	-98.3% (active)	-98% (active)	-92.6% (active)	-48.2% (active)	-44.4% (active)	-94.8% (active)	-33.7% (active)	-42.3% (active)	-10.5% (active)	-44.6% (active)
COc1ccc(C(=O)CSc2nnc(-c3c[nH]c4ccccc34)n2-c2ccccc2)cc1	72%	29.3%	44.4%	32.6%	63.9%	22.8%	61.5%	111%	82.5%	82.1%
O=C(CSc1nnc(-c2c[nH]c3ccccc23)n1-c1ccccc1)Nc1ccc(C(=O)/C=C/c2ccc(Br)cc2)cc1	101%	67.4%	89.5%	52.9%	97.7%	78%	76%	106%	90.9%	57.1%
CN1CCN(c2ccc(C(=O)/C=C/c3ccc(C#N)cc3)cc2)CC1	104%	82%	73.8%	61.8%	102%	83.5%	63.8%	103%	65.9%	90.5%
